Activity calls are given as the source filed them. Rule for the calls: active = hit-call score of the fitted dose curve at least 0.9, where 1 is the maximum; inactive = score below 0.9.
What follows are molecules tested on Thrombomodulin, THBD (gene 7056) (assay: BSK_3C_Thrombomodulin: BioMAP Diversity Plus: 3C Assay for Thrombomodulin Biomarker Activity (AID 2283029)). Conditions: primary human endothelial cells (HUVEC); actives raise or lower the signal.
Procedure: BSK_3C is a cell-based, multiplexed-readout assay that uses umbilical vein endothelium, a human vascular primary cell, with measurements taken at 24 hours after chemical dosing in a 96-well plate.BSK_3C_Thrombomodulin is an assay component measured in the BSK_3C assay. It measures Thrombomodulin antibody related to regulation of gene expression using ELISA technology.Data from the assay component BSK_3C_Thrombomodulin was analyzed into 1 assay endpoint. This assay endpoint, BSK_3C_Thrombomodulin, was analyzed with bidirectional fitting relative to DMSO as the negative control and baseline of activity. Using a type of binding reporter, gain or loss-of-signal activity can be used to understand changes in the signaling as they relate to the gene THBD. Furthermore, this assay endpoint can be referred to as a primary readout, because this assay has produced multiple assay endpoints where this one serves a signaling function. To generalize the intended target to other relatable targets, this assay endpoint is annotated to the gpcr intended target family, where the subfamily is rhodopsin-like receptor.
The levels of cell surface (or secreted, indicated by the prefix "s") biomarker endpoints were measured by ELISA. Overt cytotoxicity to cells in confluent adherent cultures (all systems other than the BT system) was assessed by measuring total protein levels using sulforhodamine B (SRB) staining in parallel cultures at the time of biomarker measurements, indicated as SRB endpoints. For proliferation assays for adherent cell types, individual cell types are cultured at sub-confluence and relative cell numbers quantified by SRB staining at time points optimized for each system (48 h: 3C and CASM3C systems; 72 h: BT and HDF3CGF systems; 96 h: SAg system). SRB was performed by staining cells with 0.1% SRB after fixation with 10% TCA and reading wells at 560 nm.Viability and proliferation of PBMC (T cells) was quantified by Alamar Blue reduction for the SAg and BT systems. For PBMC viability (referred to as PBMC Cytotoxicity within the assay endpoint names), cells were plated (75,000/well in a 96-well plate) and then chemical samples added for 1 h before addition of activators, SEB and TSST-1 (20 ng/mL final concentration each). Cells were incubated for 90 h. Then, Alamar Blue (20 uL/well) (Invitrogen, Cat DAL1100) was added for 6 h, and the plates were read with a fluorescence microplate reader at 546/580 nm (excitation/emission). For PBMC proliferation, cells were plated and activated as above but incubated for only 16 h prior to addition of Alamar Blue. Plates were read after 6 h.

| SMILES | outcome | AC50 |
| --- | --- | --- |
| C=CCOC(=O)c1ccccc1C(=O)OCC=C | inactive | – |
| COc1cc(-c2nc(NC(=O)c3cc4cc(C)cc(C)c4n3CC(=O)O)sc2CCC2CCCCC2)c(OC)cc1Cl | – | 23.6 µM (active) |
| CC=Cc1ccc(O)c(OC)c1 | inactive | – |
| Cc1ccc2ncccc2c1 | inactive | – |
| CCCCCCCCCCCC(=O)OC | inactive | – |
| FC(F)(F)C(F)(F)C(F)(F)C(F)(F)C(F)(F)C(F)(F)CCI | inactive | – |
| CCCCc1ccc2c(n1)[C@@H](c1ccc(OC)cc1C[C@H](C)C(=O)O)[C@H](C(=O)O)[C@H]2c1ccc2c(c1)OCO2 | inactive | – |
| Cc1nc(C)nc(N2C[C@@H](C)N(c3ccnc([C@@H](C)O)n3)[C@@H](C)C2)n1 | inactive | – |
| Cc1c(C(=O)O)c(O)cc2c1C(=O)c1c(O)c([C@@H]3O[C@H](CO)[C@@H](O)[C@H](O)[C@H]3O)c(O)c(O)c1C2=O | inactive | – |
| CC(C)c1ccc(C(=O)N=C(N)N)cc1S(C)(=O)=O | inactive | – |
| C=CCc1ccc(O)c(OC)c1 | inactive | – |
| NCC1(Cc2noc(=O)[nH]2)CCCCC1 | inactive | – |
| O=C(N[C@@H](Cc1ccccc1)[C@@H](O)C(=O)N1C[C@@H](O)[C@@H](O)C1)c1cc2cc(Cl)ccc2[nH]1 | inactive | – |
| Oc1ccc2ccccc2c1N=Nc1ccccc1 | inactive | – |
| Oc1ccc2c(c1)OC[C@@H](N1CCC(O)(c3ccc(F)cc3)CC1)[C@H]2O | inactive | – |
| CCCCCCCCCCCCCO | inactive | – |
| CCOC(=O)C(C)(C)Oc1ccc(Cl)cc1 | inactive | – |
| Cc1cccc([N+](=O)[O-])c1C | inactive | – |
| Cc1cccc(C)c1O | inactive | – |
| NS(=O)(=O)c1cc2c(cc1Cl)NCNS2(=O)=O | inactive | – |

| SMILES | outcome | AC50 |
| --- | --- | --- |
| O=c1[nH]cc(F)c(=O)[nH]1 | inactive | – |
| CCc1c(C(=O)NN2CCCCC2)nn(-c2ccc(Cl)cc2Cl)c1-c1ccc(Br)cc1 | inactive | – |
| Cc1ccccc1Cl | inactive | – |
| CC(=O)C(C)=CC1C(C)=CCCC1(C)C (stereo not given) | inactive | – |
| CCCCOC(=O)CCCCCCCCC(=O)OCCCC | inactive | – |
| CCCCCCCC=O | inactive | – |
| CCCCC(CC)COC(=O)CC(C(=O)OCC(CC)CCCC)S(=O)(=O)O (stereo not given) | inactive | – |
| Cc1ccc(C)c(O)c1C | inactive | – |
| CN[C@H]1CC[C@@H](c2ccc(Cl)c(Cl)c2)c2ccc(S(N)(=O)=O)cc21 | – | 4.65 µM (active) |
| O=C(O)CCCCC(=O)O | inactive | – |
| Cc1cc(NC(=O)C(=O)O)cc(C)c1Oc1ccc(O)c2c1CCC2 | inactive | – |
| Clc1cc(Cl)c(Cl)cc1Cl | inactive | – |
| Cc1cc(=O)[nH]c(=S)[nH]1 | inactive | – |
| COCCOCCOC | inactive | – |
| COc1ccc2c(c1)c(CC(=O)O)c(C)n2C(=O)c1ccc(Cl)cc1 | inactive | – |
| CC1=C(/C=C/C(C)=C/C=C/C(C)=C/CO)C(C)(C)CCC1 | inactive | – |
| CC(=O)OC/C=C(\C)CCC=C(C)C | inactive | – |
| CCCCCCCCCCC | inactive | – |
| O=C(OCCCCCOC(=O)c1ccccc1)c1ccccc1 | inactive | – |
| CCCCCCCCCCO | inactive | – |

Reference: PubChem BioAssay (EPA / NIEHS)
